# Measurements: publication PMC7862700, “An all-to-all approach to the identification of sequence-specific readers for epigenetic DNA modifications on cytosine”
# Experiments:
# Experiment in all cases: DAPPL (digital affinity profiling via proximity ligation, sequencing); 10 mM Tris-HCl pH 7.5, 50 mM NaCl, 1 mM DTT, 4% glycerol, room temperature, 30 min; GST-TFs on glutathione beads, 16-mer random dsDNA library, 0.1% formaldehyde crosslink after washing; high values mean tight binding
# FEV = target: T1, FEV (Homo sapiens, UniProt Q99581 1-238); conditions: protein: recombinant; tags: N-terminal GST; dsDNA, one strand shown
# T1 sequence: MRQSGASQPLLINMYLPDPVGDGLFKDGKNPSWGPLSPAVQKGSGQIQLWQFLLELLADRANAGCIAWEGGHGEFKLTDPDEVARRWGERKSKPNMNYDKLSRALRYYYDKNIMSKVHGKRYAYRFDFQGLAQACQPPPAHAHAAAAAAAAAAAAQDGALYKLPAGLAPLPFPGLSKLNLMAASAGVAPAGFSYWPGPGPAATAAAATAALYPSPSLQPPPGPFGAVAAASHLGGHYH
# Method in brief: (§1)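 Yeast served to express human transcription factors as GST fusions, which were then captured on glutathione beads and labelled with DNA barcodes. Pooled with a tag-only sample, they were incubated with 200 nmole of a 16-mer random double-stranded DNA library for 30 min at room temperature in Tris/NaCl/DTT/glycerol buffer, washed, crosslinked with 0.1% formaldehyde, ligated by proximity, amplified by PCR and sequenced. Dividing each hexamer's read frequency for a factor by its frequency for the tag-only sample gives the binding signal.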
# ETV5 = ETV5 (Homo sapiens, UniProt P41161 1-510); conditions: protein: recombinant; tags: N-terminal GST; dsDNA, one strand shown
# Method in brief: as §1
# HSF1 = HSF1 (Homo sapiens, UniProt Q00613 1-529); conditions: protein: recombinant; tags: N-terminal GST; chain copies: 3; dsDNA, one strand shown
# Method in brief: as §1
# SPIC = target: T2, SPIC (Homo sapiens, UniProt Q8N5J4 1-248); conditions: protein: recombinant; tags: N-terminal GST; dsDNA, one strand shown
# T2 sequence: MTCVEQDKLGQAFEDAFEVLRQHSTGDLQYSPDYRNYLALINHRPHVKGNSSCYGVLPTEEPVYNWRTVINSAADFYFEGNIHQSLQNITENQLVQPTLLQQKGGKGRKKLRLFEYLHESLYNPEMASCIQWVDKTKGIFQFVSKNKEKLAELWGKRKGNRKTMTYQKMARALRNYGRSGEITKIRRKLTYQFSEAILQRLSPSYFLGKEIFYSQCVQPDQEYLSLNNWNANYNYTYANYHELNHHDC
# Method in brief: as §1
# ELF4 = ELF4 (Homo sapiens, UniProt Q99607 1-663); conditions: protein: recombinant; tags: N-terminal GST; dsDNA, one strand shown
# Method in brief: as §1
# ELK4 = target: T3, ELK4 (Homo sapiens, UniProt P28324-2 1-405); conditions: protein: recombinant; tags: N-terminal GST; dsDNA, one strand shown
# T3 sequence: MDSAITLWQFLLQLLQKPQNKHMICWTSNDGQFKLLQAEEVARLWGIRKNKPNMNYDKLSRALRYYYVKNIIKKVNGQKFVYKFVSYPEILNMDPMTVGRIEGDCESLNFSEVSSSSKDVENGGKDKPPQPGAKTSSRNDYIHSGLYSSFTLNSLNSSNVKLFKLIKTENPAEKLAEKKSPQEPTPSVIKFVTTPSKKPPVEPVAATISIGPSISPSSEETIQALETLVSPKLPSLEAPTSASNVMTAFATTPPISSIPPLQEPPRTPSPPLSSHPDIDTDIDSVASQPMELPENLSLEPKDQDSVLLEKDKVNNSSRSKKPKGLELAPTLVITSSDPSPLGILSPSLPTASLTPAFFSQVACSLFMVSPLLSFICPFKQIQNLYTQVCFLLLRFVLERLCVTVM
# Method in brief: as §1
# ETV2 = target: T4, ETV2 (Homo sapiens, UniProt O00321 1-342); conditions: protein: recombinant; tags: N-terminal GST; dsDNA, one strand shown
# T4 sequence: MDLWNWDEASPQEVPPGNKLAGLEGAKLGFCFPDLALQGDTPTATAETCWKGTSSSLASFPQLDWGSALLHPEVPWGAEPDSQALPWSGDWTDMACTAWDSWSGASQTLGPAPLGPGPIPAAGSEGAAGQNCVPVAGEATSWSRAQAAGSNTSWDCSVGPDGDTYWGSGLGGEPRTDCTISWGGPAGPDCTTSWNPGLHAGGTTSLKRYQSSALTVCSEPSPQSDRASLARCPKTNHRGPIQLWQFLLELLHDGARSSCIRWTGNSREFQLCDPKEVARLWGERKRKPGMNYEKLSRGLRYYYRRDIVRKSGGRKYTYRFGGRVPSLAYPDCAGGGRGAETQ
# Method in brief: as §1
# ELF3 = target: T5, ELF3 (Homo sapiens, UniProt P78545 1-371); conditions: protein: recombinant; tags: N-terminal GST; dsDNA, one strand shown
# T5 sequence: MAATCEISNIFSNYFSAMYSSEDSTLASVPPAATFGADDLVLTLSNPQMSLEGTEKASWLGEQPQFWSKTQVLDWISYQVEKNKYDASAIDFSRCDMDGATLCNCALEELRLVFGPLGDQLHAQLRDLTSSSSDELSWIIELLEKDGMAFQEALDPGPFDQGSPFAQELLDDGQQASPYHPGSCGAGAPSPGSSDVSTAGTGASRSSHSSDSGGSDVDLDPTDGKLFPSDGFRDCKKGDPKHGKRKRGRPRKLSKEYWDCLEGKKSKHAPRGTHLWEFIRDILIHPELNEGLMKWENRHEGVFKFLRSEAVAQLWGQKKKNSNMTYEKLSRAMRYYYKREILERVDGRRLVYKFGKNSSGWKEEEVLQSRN
# Method in brief: as §1
# CRX = CRX (Homo sapiens, UniProt O43186 1-299); conditions: protein: recombinant; tags: N-terminal GST; dsDNA, one strand shown
# Method in brief: as §1
# ETV1 = ETV1 (Homo sapiens, UniProt P50549 1-477); conditions: protein: recombinant; tags: N-terminal GST; dsDNA, one strand shown
# Method in brief: as §1
# HSF1, sequence (Q00613 whole entry): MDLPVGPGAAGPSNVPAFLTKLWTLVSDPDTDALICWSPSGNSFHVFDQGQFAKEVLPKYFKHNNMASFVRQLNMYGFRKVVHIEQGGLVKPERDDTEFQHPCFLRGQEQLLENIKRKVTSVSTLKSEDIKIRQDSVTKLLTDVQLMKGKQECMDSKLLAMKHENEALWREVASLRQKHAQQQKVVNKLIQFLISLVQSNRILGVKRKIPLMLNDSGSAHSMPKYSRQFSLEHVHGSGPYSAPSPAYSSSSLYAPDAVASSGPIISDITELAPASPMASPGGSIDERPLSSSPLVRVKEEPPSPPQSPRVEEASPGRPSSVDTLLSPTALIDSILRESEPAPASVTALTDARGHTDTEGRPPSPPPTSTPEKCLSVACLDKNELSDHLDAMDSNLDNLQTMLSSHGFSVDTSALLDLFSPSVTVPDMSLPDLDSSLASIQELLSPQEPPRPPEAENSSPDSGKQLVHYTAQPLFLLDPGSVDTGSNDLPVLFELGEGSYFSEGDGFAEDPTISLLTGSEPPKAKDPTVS
# ETV5, sequence (P41161 whole entry): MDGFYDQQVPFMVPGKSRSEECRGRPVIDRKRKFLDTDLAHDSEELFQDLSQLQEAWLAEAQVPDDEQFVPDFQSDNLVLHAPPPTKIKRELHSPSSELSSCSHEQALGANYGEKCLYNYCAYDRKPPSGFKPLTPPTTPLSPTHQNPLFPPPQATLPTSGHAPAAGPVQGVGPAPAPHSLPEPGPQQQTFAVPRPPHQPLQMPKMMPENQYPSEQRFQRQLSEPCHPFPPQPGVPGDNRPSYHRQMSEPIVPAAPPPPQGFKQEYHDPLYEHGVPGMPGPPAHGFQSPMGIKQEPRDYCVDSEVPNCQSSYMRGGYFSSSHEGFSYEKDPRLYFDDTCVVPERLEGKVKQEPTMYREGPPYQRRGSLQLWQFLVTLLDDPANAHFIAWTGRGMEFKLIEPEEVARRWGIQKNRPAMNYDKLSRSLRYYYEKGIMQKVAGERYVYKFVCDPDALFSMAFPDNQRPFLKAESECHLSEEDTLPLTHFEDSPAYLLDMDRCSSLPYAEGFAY
# ETV1, sequence (P50549 whole entry): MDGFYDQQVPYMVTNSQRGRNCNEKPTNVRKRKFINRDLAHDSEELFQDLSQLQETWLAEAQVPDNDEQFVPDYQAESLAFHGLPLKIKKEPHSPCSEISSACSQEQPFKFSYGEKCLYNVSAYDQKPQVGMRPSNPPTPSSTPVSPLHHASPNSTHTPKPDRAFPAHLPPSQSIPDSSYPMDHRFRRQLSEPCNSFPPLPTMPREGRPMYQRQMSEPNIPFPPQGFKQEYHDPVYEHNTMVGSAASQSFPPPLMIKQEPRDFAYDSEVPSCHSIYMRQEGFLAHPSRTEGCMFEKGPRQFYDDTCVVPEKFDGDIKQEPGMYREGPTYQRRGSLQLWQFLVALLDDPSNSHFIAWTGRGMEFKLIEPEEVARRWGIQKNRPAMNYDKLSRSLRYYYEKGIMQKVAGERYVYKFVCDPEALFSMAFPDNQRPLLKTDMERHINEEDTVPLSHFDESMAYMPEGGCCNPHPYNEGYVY
# ELF4, sequence (Q99607 whole entry): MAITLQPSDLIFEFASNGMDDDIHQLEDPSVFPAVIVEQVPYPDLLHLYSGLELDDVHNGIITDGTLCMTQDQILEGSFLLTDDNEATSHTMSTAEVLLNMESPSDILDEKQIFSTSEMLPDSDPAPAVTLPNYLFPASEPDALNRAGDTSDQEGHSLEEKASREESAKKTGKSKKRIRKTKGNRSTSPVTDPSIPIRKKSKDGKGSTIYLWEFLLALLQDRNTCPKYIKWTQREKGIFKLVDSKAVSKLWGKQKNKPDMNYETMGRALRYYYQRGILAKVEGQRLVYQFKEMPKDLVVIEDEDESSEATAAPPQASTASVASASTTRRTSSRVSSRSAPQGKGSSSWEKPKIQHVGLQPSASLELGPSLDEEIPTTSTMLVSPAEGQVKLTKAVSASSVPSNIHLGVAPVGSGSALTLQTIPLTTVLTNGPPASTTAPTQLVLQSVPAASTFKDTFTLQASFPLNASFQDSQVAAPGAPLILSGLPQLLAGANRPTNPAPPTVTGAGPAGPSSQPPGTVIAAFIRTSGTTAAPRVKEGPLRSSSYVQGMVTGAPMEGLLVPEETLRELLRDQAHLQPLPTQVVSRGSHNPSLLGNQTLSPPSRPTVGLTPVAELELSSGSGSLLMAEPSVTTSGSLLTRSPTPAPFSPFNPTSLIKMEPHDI
# CRX, sequence (O43186 whole entry): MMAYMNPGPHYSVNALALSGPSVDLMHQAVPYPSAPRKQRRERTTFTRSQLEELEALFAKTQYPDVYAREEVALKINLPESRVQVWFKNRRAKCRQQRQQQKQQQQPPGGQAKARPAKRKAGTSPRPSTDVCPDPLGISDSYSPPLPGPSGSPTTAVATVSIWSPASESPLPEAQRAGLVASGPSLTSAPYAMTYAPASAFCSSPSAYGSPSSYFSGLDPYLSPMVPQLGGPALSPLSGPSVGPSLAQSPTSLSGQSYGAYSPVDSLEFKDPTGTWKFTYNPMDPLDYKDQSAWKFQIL
sequence,measurement,setting,value
TCTGCG,binding signal,FEV,"1.22 fold enrichment (6-mer frequency, TF over GST control)"
same,binding signal,ETV5,"1.22 fold enrichment (6-mer frequency, TF over GST control)"
same,binding signal,HSF1,"1.15 fold enrichment (6-mer frequency, TF over GST control)"
same,binding signal,SPIC,"1.24 fold enrichment (6-mer frequency, TF over GST control)"
same,binding signal,ELF4,"1.2 fold enrichment (6-mer frequency, TF over GST control)"
same,binding signal,ELK4,"1.14 fold enrichment (6-mer frequency, TF over GST control)"
same,binding signal,ETV2,"1.19 fold enrichment (6-mer frequency, TF over GST control)"
same,binding signal,ELF3,"1.31 fold enrichment (6-mer frequency, TF over GST control)"
same,binding signal,CRX,"1.09 fold enrichment (6-mer frequency, TF over GST control)"
same,binding signal,ETV1,"1.45 fold enrichment (6-mer frequency, TF over GST control)"
